Screening data deposited in PubChem by The Scripps Research Institute Molecular Screening Center.
DAX1 inh-1: blocks DAX1 repression of SF-1 activated StAR promoter; HEK293T StAR-luciferase reporter, SF-1/DAX-1 repression relief; inhibition, % at 6.8 µM; 370,000 compounds, 1.1% hits;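 active = inhibition above the mean over all tested compounds plus 3 SD, cut at about 3.6% in these data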;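 note: 0% = DAX-1 cells with DMSO and 100% = cells lacking DAX-1 with DMSO; higher inhibition means more luminescence from relief of DAX-1 repression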
ssDAF12 agonist: activators of S. stercoralis DAF-12 nuclear receptor; HEK293 ssDAF-12/GRIP1 lit1-tk-luc reporter, luminescence; % of 3 µM dafachronic acid response; activation, % at 6.8 µM; 370,000 compounds, 1% hits; AID 652126;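 active = activation above the mean over all tested compounds plus 3 SD, cut at about 0.9% in these data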;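 note: 0% = DMSO-only wells and 100% = 3 µM delta7-dafachronic acid wells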
hcDAF12 agonist: activators of H. contortus DAF-12 nuclear receptor | HEK293 hcDAF-12 lit1-tk-luc reporter, luminescence; 0% DMSO, 100% Δ7-dafachronic acid | activation, % at 6.8 µM | 370,000 compounds, 1.4% hits;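 active = activation above the mean of all tested compounds plus 3 SD, cut at about 5.5% in these data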;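 note: 100% = response to 3 µM Δ7-dafachronic acid high control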
DAX1 inh-2: NR0B1 (DAX1) inhibition | P51843 | inhibition, % at 6.75 µM | HEK293 Gal4-DAX1 luciferase reporter, luminescence | 340,000 compounds, 0.99% hits | AID 504766;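 active = inhibition above the mean over all tested compounds plus 3 SD, cut at about 4.2% in these data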;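 note: 0% = DAX1-transfected cells with DMSO and 100% = empty-vector control cells with DMSO; inhibition shows as a rise in luminescence from relieved DAX1 repression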
hgDAF-12 ag: hgDAF-12 agonism, primary luciferase screen | HEK293 GAL4-hgDAF12 UAS-luciferase reporter, agonist luminescence; normalized to butyrate control | activation, % at 6.8 µM | 370,000 compounds, 1.8% hits | AID 687014;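 active = activation above a cutoff set at the mean of all screened compounds plus 3 SD, cut at about 10% in these data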;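 note: 0% = DMSO wells and 100% = sodium butyrate wells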
hgDAF12 conf: hgDAF-12 agonism, confirmation assay. shares compounds with hgDAF-12 ag. HEK293 GAL4-hgDAF12 luciferase reporter, agonist mode; percent of butyrate response. activation, % at 6.8 µM. 3,300 compounds, 80% hits. AID 743050;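 active = mean activation over triplicate wells above the hit cutoff derived from the earlier primary screen, cut at about 11% in these data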;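 note: 0% = DMSO low control and 100% = 2 mM sodium butyrate high control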
LXR ag 2: activates human LXR-beta, counter-screen for DAF-12 agonists; AID 743051; 3,300 tested, under 10 active; shares compounds with hgDAF-12 ag; activation, % at 6.8 µM; HEK293 Gal4-LXR luciferase reporter, 24 h;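 active = mean activation of the triplicate above a set limit carried over from the primary screen, none filed active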
Target sequence (P55055 whole entry, looked up, the tested form may be a part): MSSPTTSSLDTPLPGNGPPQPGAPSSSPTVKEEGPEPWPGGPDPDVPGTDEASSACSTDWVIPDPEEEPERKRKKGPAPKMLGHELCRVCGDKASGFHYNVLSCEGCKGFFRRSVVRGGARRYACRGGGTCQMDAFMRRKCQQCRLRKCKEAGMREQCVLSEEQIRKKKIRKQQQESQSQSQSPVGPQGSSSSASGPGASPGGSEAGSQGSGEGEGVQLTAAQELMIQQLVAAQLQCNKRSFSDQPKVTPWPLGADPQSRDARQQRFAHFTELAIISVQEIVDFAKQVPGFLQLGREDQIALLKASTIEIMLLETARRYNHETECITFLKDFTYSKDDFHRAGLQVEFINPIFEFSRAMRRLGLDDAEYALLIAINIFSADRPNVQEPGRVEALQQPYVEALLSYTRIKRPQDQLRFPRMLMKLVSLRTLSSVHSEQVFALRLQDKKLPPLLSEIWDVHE
The depositor's hits bear a star; . = no result shown. A selection: hits, their analogues and other compounds. The true share with any hit is near 4.1%.

SMILES | DAX1 inh-1 | ssDAF12 agonist | hcDAF12 agonist | DAX1 inh-2 | hgDAF-12 ag | hgDAF12 conf | LXR ag 2
CCOc1cccc(C(=O)NC(=S)Nc2ccccc2)c1 | 2 | 0 | 3 | 3 | 19* | 16* | 0
COc1ccc(NC(=O)c2ccc(C)cc2)cc1 | 3.9* | 1 | 4 | -1 | 14* | 18* | 1
CCN(CC)C(=S)SCC(=O)Nc1ccc(F)cc1 | -1 | -1 | -2 | 0 | -2 | . | .
COc1ccc(Cc2c(C3CCCCC3)nc3ccc(C)cn23)c(C)c1 | -1 | 0 | 0 | . | 0 | . | .
O=C(Nc1ccn(Cc2ccccc2)n1)c1ccc(F)cc1 | 0 | 1 | 4 | -1 | 17* | 13* | 0
CCOC(=O)N/N=C/c1cc(C)n(-c2ccccc2)c1C | 0 | -2 | -1 | -2 | -1 | . | .
O=C(Nc1cccnc1)c1noc2c1CCCC2 | 2 | -1 | 2 | 0 | 6 | . | .
CC(=O)c1ccc(NC(=O)COC(=O)CCC(=O)c2cccs2)cc1 | 0 | -2 | 1 | -1 | -1 | . | .
Cc1cc2ccccc2nc1-c1ccccc1F | -2 | -1 | -2 | 3 | 6 | . | .
Cc1nc(C)c(-c2csc(Nc3cccc(O)c3)n2)s1 | 1 | 0 | 3 | 0 | 23* | 14* | 1
COc1ccc(NC(=O)c2ccc(OC(F)F)cc2)cc1Cl | 3.7* | 1.4* | 5 | 1 | 17* | 12* | 0
COc1cccc(C(=O)O/N=C(\N)c2ccncc2)c1 | 2 | -1 | 2 | 2 | 17* | 16* | 1
CC(=O)Nc1cccc(-c2csc(Nc3ncccn3)n2)c1 | 2 | 1.1* | 5 | . | 19* | 16* | 1
N/C(=N\OC(=O)COc1ccc(Cl)cc1Cl)c1ccncc1 | 4.0* | 0 | 5 | 6.2* | 16* | 21* | 1
CCOC(=O)Cc1csc(NC(=O)c2cccs2)n1 | 0 | -1 | 0 | 0 | 0 | . | .
CSc1ccccc1OCc1cc(C(=O)N2CCN(c3ccccc3)CC2C)no1 (stereo unspecified) | 0 | 0 | 4 | 0 | 3 | . | .
OC(C[n+]1ccccc1)c1ccccc1 (stereo unspecified) | 0 | -1 | -1 | 3 | -2 | . | .
O=C(Nc1ccc(Cl)cc1)c1ccncc1 | 0 | 0 | -1 | 0 | 2 | . | .
COc1ccc(-c2nnc(SCC(=O)Nc3cccc4ccccc34)n2Cc2ccco2)cc1 | -2 | 0 | 0 | . | 2 | . | .
Cc1ccc(/C=C2\SC(N3CCCC3)=NC2=O)cc1 | -1 | 0 | 0 | . | 2 | . | .
CCOC(=O)/C=C/c1cccc(C)c1O | 4.5* | 0 | 1 | . | 14* | 12* | 0
O=C(OCC(=O)c1c[nH]c2ccccc12)c1cncc(Br)c1 | 3 | 0 | 3 | 0 | 4 | . | .
C=CCCC1CN(Cc2ccc(OC)cc2)S(=O)(=O)c2c(F)cccc2O1 (stereo unspecified) | 3 | -1 | 0 | . | 6 | . | .
C=C(C)CSc1nc2sc(C)c(C)c2c(=O)n1C | -1 | -2 | 1 | . | 0 | . | .
O=S(=O)(NCCCc1ccccc1)c1ccc(Cl)cc1 | 0 | -1 | 1 | -1 | -3 | . | .
SMILES | DAX1 inh-1 | ssDAF12 agonist | hcDAF12 agonist | DAX1 inh-2 | hgDAF-12 ag | hgDAF12 conf | LXR ag 2
CN(C)CCCNC(=O)C[C@H]1C[C@H](C(=O)N2CCOCC2)[C@@]2(CCC3CCCC3)c3[nH]c4cc(-c5ccco5)ccc4c3CCN2C1=O | 0 | -1 | -1 | 0 | 1 | . | .
Cc1cc(C(=O)CSc2nnnn2C)c(C)n1-c1cccc(F)c1 | 2 | -1 | 3 | 2 | 14* | 15* | 1
CCCCN(CC)CCNC(=O)c1cc2c(C)nc3ccccc3c2o1 | 2 | 0 | 5 | 2 | 17* | 1 | 0
COC(=O)C1=C(C)N(Cc2ccc(Br)cc2)C(=S)NC1c1ccccc1 (stereo unspecified) | -2 | -1 | 1 | . | -3 | . | .
CCN(CC)CCn1c(NCc2ccc(C)o2)nc2ccccc21 | 0 | -1 | -1 | 0 | -2 | . | .
Cc1ccc(S(=O)(=O)Nc2ccccc2[N+](=O)[O-])cc1 | -2 | -1 | -1 | . | 28* | 1 | 0
Nc1[nH]c(C(=O)c2ccc(Br)cc2)c(-c2cccc3ccccc23)c1C(=O)NCCc1c[nH]c2ccccc12 | 0 | 1 | 1 | . | 2 | . | .
COc1cccc(/C=N/NC(=S)Nc2cccc(C(=O)O)c2)c1O | 2 | -1 | -1 | -5 | 17* | 4 | 0
Cc1ccc(N=Nc2ccc(O)cc2)c(Br)c1 | 3 | 1 | 5 | 2 | 15* | 16* | 1
Cc1ccc2oc(-c3ccco3)cc(=O)c2c1 | 4 | 0 | 2 | 0 | 14* | 17* | 1
c1ccc2c(-c3nc(-c4ccncc4)no3)cccc2c1 | 0 | -1 | 1 | 1 | 3 | . | .
O=C(Nc1ccc(NC(=O)C2CC2)cn1)c1ccccc1 | 3 | 0 | 5 | 0 | 16* | 13* | 1
Nc1[nH]c(C(=O)c2ccccc2)c(-c2ccc(Br)cc2)c1C(=O)NCCCN1CCOCC1 | . | -1 | -1 | . | -3 | . | .
CCn1c(C)cc(/C=C2/SC(=O)N(C(C)C(=O)OC)C2=O)c1C (stereo unspecified) | 1 | 0 | 0 | 0 | 6 | . | .
Cc1cccc2c1CCC1CN(Cc3ccccc3)S(=O)(=O)N21 (stereo unspecified) | . | -2 | 2 | . | 0 | . | .
O=Nc1ccc(O)c2ncccc12 | -3 | -2 | -1 | -2 | -12 | . | .
O=C(Nc1ccc2c(c1)OCCO2)NC12CC3CC(CC(C3)C1)C2 | 2 | -1 | 4 | 1 | 14* | 17* | 1
O=C(c1ccc(F)cc1Cl)N(Cc1ccccn1)CC1CCCO1 (stereo unspecified) | 0 | -1 | -2 | . | 31* | 1 | 0
Cc1ccc(N=Cc2c(O)[nH]c3ccccc23)c([N+](=O)[O-])c1 | 4.1* | 0 | 1 | 0 | 15* | 12* | 0
O=c1[nH]c(CSc2ccccn2)nc2ccccc12 | 3.6* | 0 | 2 | 1 | 18* | 14* | 1
COc1cccc(C(=O)Nc2nc3ccccc3s2)c1 | 3 | 2.4* | 6.3* | 3 | 17* | 20* | 1
